# Assay results published in paper PMC7862700, “An all-to-all approach to the identification of sequence-specific readers for epigenetic DNA modifications on cytosine”.
# Tests used:
# Assay in all cases: DAPPL (digital affinity profiling via proximity ligation, sequencing); 10 mM Tris-HCl pH 7.5, 50 mM NaCl, 1 mM DTT, 4% glycerol, room temperature, 30 min; GST-TFs on glutathione beads, 16-mer random dsDNA library, 0.1% formaldehyde crosslink after washing; high values mean tight binding
# Conditions in all cases: protein: recombinant; tags: N-terminal GST; dsDNA, one strand shown
# [1] = biological target: T1, ELK4 (Homo sapiens, UniProt P28324-2 1-405)
# T1 sequence: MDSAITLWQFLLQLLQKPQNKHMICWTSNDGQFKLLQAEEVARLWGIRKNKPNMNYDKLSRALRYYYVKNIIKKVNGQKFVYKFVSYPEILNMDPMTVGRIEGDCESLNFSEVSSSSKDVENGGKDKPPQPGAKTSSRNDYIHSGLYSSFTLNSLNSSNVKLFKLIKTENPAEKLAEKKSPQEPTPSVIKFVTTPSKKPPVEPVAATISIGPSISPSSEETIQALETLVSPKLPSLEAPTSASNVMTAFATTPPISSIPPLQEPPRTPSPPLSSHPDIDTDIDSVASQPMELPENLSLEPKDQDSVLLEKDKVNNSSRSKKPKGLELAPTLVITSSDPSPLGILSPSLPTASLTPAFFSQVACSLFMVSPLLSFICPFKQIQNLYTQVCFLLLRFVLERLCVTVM
# In short: (§1)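 Human transcription factors were made in yeast as GST fusions, captured on glutathione beads and barcoded with DNA. With a tag-only sample included, the pool was incubated with 200 nmole of a random double-stranded 16-mer DNA library in Tris/NaCl/DTT/glycerol buffer at room temperature for 30 min, then crosslinked with 0.1% formaldehyde after washing, ligated by proximity, amplified and sequenced. For binding signal, each hexamer's read frequency for a factor is divided by its frequency for the tag-only sample.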
# [2] = biological target: T2, ETV2 (Homo sapiens, UniProt O00321 1-342)
# T2 sequence: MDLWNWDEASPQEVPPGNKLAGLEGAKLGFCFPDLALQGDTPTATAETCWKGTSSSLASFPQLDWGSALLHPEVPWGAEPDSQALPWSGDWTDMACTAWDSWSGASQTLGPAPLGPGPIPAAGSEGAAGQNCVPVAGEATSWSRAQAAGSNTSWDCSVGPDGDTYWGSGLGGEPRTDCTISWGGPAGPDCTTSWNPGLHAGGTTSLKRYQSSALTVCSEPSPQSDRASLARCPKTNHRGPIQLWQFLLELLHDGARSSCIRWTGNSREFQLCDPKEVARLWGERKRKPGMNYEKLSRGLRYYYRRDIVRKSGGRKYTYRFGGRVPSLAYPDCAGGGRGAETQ
# In short: as §1
# [3] = biological target: T3, ELF3 (Homo sapiens, UniProt P78545 1-371)
# T3 sequence: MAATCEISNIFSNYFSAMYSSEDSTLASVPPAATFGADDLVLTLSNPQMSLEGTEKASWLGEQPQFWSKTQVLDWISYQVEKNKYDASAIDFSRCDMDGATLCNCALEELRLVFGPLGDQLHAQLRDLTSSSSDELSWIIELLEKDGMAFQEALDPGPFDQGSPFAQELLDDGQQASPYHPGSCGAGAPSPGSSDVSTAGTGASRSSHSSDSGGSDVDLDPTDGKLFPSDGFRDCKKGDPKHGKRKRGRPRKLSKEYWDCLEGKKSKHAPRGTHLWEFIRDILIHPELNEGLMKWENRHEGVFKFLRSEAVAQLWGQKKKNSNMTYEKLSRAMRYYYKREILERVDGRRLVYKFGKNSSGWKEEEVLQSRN
# In short: as §1
# [4] = biological target: ETV1 (Homo sapiens, UniProt P50549 1-477)
# Sequence of ETV1 (P50549 whole entry): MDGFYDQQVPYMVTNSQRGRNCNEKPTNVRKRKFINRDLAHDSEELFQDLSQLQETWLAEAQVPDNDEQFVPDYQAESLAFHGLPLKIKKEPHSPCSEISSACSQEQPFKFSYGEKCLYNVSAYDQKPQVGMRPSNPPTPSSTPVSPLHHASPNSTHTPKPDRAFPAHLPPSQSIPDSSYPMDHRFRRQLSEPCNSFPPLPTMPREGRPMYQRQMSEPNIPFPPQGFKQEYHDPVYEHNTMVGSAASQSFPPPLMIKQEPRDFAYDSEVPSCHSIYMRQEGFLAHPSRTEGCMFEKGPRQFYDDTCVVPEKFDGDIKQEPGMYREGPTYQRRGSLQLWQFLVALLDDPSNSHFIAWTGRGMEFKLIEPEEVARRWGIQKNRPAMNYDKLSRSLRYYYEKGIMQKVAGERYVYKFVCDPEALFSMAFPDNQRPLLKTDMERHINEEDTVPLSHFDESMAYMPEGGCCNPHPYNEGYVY
# In short: as §1
# [5] = biological target: T4, ERF (Homo sapiens, UniProt P50548 1-548)
# T4 sequence: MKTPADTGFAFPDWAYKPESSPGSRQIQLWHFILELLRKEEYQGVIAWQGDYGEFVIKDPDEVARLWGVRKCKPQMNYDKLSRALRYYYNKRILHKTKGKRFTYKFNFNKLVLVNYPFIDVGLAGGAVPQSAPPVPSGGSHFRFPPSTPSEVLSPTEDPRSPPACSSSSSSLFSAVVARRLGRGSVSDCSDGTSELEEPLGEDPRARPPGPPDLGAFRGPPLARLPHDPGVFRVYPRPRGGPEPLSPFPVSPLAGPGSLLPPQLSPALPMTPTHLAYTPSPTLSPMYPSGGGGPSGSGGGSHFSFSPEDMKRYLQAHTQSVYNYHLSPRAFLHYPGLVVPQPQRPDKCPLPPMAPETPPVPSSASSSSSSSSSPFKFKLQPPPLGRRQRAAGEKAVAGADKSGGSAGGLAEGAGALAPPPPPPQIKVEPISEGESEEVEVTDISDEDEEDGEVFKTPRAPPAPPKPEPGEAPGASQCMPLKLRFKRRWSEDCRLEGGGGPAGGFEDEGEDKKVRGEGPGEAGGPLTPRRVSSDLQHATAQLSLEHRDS
# In short: as §1
# [6] = biological target: T5, ETV3L (Homo sapiens, UniProt Q6ZN32 1-361)
# T5 sequence: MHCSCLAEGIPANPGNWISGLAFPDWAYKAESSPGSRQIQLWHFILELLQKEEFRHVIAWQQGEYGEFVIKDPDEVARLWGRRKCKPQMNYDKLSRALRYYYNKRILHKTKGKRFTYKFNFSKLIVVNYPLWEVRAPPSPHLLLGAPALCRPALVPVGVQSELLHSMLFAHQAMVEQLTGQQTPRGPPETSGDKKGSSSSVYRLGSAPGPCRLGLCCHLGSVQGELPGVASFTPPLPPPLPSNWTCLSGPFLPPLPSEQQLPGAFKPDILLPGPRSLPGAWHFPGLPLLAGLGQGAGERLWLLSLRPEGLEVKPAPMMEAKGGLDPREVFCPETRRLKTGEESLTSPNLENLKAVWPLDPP
# In short: as §1
# [7] = biological target: T6, ETS2 (Homo sapiens, UniProt P15036 1-469)
# T6 sequence: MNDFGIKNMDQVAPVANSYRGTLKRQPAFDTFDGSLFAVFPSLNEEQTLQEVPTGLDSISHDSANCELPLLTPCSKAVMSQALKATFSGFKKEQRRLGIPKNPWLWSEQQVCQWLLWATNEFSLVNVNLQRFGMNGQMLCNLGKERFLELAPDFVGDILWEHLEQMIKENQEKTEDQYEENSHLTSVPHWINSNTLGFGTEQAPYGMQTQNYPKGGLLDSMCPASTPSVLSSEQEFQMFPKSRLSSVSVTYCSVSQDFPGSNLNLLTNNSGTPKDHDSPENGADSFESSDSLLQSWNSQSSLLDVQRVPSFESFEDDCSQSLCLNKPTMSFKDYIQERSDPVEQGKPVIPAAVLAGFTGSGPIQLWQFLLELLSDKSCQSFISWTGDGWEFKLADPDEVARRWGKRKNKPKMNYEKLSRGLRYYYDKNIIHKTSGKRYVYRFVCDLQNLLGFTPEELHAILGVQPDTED
# In short: as §1
# [8] = biological target: T7, ETV7 (Homo sapiens, UniProt Q9Y603 1-341)
# T7 sequence: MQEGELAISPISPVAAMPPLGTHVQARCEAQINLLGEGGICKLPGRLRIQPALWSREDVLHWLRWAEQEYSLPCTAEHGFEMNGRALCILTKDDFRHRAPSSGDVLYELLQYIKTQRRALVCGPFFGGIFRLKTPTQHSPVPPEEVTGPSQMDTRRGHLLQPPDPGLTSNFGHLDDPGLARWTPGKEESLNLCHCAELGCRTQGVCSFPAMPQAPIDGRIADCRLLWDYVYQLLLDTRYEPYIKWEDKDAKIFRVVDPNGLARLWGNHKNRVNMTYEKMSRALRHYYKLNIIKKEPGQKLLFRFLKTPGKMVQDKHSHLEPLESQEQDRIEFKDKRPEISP
# In short: as §1
# [9] = biological target: T8, ETV3 (Homo sapiens, UniProt P41162-2 1-143)
# T8 sequence: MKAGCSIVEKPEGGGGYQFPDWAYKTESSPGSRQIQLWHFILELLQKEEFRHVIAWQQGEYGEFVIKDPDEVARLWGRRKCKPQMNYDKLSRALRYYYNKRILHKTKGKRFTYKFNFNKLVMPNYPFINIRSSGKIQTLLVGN
# In short: as §1
# [10] = biological target: ETV6 (Homo sapiens, UniProt P41212 1-452)
# Sequence of ETV6 (P41212 whole entry): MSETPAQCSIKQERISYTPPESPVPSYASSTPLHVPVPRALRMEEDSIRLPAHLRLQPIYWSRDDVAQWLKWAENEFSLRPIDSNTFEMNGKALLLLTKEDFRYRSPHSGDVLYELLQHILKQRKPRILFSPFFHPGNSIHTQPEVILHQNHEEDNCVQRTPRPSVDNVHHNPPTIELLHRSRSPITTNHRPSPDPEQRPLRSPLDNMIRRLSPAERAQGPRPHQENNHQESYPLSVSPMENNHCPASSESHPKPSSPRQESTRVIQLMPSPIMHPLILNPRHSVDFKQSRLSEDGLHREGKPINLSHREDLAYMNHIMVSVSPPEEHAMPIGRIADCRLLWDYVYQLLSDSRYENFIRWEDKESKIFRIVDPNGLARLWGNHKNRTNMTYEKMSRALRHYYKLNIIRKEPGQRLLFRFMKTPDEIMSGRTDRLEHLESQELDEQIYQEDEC
# In short: as §1
sequence,measurement,setting,value
CGTTGC,binding signal,[1],"1.16 fold enrichment (6-mer frequency, TF over GST control)"
same,binding signal,[2],"1.12 fold enrichment (6-mer frequency, TF over GST control)"
same,binding signal,[3],"1.07 fold enrichment (6-mer frequency, TF over GST control)"
same,binding signal,[4],"1.18 fold enrichment (6-mer frequency, TF over GST control)"
same,binding signal,[5],"1.13 fold enrichment (6-mer frequency, TF over GST control)"
same,binding signal,[6],"1.17 fold enrichment (6-mer frequency, TF over GST control)"
same,binding signal,[7],"1.2 fold enrichment (6-mer frequency, TF over GST control)"
same,binding signal,[8],"1.03 fold enrichment (6-mer frequency, TF over GST control)"
same,binding signal,[9],"1.16 fold enrichment (6-mer frequency, TF over GST control)"
same,binding signal,[10],"1.04 fold enrichment (6-mer frequency, TF over GST control)"
